The target in assay [1] is Estrogen receptor beta (Homo sapiens) (UniProt Q92731). Briefly: qHTS assay to identify small molecule agonists of the estrogen receptor beta (ER-beta) signaling pathway (AID 1259377; active = well fitted activation curve with a large enough effect in the signal ratio in the repeat runs, not every such curve was filed as active; the % refers to the signal ratio). The essentials: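 qHTS in ER-beta-UAS-bla HEK293T cells: 6 hr settling, then 16 hr compound at 37C, then LiveBLAzer substrate 2 h at RT before fluorescence reading.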
Estrogen receptor beta (Homo sapiens), sequence (Q92731 whole entry, looked up): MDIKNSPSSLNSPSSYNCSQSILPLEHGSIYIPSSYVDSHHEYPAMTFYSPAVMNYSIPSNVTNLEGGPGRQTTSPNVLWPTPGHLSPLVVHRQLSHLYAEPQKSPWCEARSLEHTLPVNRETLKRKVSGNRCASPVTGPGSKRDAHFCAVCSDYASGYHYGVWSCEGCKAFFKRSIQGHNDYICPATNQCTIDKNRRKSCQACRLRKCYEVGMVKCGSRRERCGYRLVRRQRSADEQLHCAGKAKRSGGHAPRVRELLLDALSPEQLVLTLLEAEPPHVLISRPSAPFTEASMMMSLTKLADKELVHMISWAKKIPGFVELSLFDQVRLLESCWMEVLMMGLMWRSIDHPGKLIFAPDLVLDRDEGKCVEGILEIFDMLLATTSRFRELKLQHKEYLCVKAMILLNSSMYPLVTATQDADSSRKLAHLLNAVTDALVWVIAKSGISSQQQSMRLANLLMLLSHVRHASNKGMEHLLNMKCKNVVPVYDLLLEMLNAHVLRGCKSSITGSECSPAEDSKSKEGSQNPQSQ
Assay [2] concerns the target Androgen receptor (Homo sapiens) (UniProt P10275). The assay is described as follows: qHTS assay to identify small molecule agonists of the androgen receptor (AR) signaling pathway in the presence of an antagonist (AID 1259381; calls by dose curve; also: nearly all actives have a fitted effect of over 15% in size). The procedure, abridged: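 Here, 15-concentration compound series were pin-transferred onto MDA-kb2 MMTV-luciferase cells already dosed with nilutamide (3.0uM final). After 16hr at 37C, ONE-Glo was added and luminescence read 30min later at room temperature.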
On the technique in general: In qHTS, concentration-response curves come from the screen itself.

Assay [3] can be described thus: qHTS assay to identify small molecule antagonists of the estrogen receptor beta (ER-beta) signaling pathway - cell viability counter screen (AID 1259382).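 Also: HEK293T cells carrying ER-beta-UAS-bla reporter stimulated with estradiol; series mostly up to about 92 µM; nearly all actives have a fitted effect of over 55% in size.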 The procedure, abridged: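 Tox21 10K library tested in qHTS format on ER-beta-bla HEK293T cells stimulated with 1nM E2; 16 hr treatment at 37C. Same-well CellTiter-Glo luminescence served as the cell viability measure.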

In assay [4] the target is Estrogen receptor (Homo sapiens) (UniProt P03372). Briefly: qHTS assay to identify small molecule agonists of the estrogen receptor alpha (ER-alpha) signaling pathway in the presence of an antagonist (AID 1259383; calls by dose curve; also: top concentration of the series differs between compounds; nearly all actives have a fitted effect of over 15% in size). The procedure, abridged: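 In VM7Luc4E2 cells, 4,000 per well, compounds at 15 concentrations were co-incubated 22hr at 37C with 10.0nM final ICI-182,780. Luminescence from the stably transfected 4×ERE-luciferase reporter was recorded 30min after ONE-Glo addition.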
Estrogen receptor (Homo sapiens), sequence (P03372 whole entry, looked up): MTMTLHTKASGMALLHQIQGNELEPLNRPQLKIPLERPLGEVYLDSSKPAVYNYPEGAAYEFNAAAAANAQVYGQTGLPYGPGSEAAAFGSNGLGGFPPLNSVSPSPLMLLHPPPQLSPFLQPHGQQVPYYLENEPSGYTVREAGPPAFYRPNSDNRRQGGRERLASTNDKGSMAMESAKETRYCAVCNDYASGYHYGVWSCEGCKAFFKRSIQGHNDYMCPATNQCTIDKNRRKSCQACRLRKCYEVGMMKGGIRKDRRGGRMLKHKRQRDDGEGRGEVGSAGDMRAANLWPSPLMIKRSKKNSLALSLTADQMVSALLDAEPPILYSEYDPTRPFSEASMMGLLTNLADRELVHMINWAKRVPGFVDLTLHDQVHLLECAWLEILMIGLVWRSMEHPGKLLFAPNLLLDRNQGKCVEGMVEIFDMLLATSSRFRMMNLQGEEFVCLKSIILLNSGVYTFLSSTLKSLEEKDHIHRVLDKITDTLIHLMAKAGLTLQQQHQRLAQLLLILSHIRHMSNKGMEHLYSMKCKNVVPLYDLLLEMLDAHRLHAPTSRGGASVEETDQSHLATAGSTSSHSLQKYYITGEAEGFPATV

A short description of assay [5]: qHTS assay to identify small molecule agonists or antagonists of the thyroid stimulating hormone receptor (TSHR) signaling pathway - wild type cell line counter screen (AID 1259384; calls by dose curve). The essentials: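 Counter screen in untransfected Hek293: compounds (15-point titration, triplicate) plus phosphodiesterase inhibitor Ro20-1724 added after 18 h plating; 30 min RT. Intracellular cAMP via competitive d2/cryptate immunoassay, 1 h incubation.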

For assay [6], the target named is Thyrotropin receptor (Homo sapiens) (UniProt P16473). Briefly: qHTS assay to identify small molecule antagonists of the thyroid stimulating hormone receptor (TSHR) signaling pathway (AID 1259385; calls by dose curve; also: nearly all actives have a fitted effect of over 20% in size). The procedure, abridged:
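Antagonist mode: compound-treated TSHR-expressing HEK293 cells were stimulated with 1.5 ng/mL TSH (final) in presence of Ro20-1724 for 30 min at RT. HTRF cAMP detection after 1 h; each compound tested at 15 concentrations, triplicate.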

Assay [7] addresses Progesterone receptor (Homo sapiens) (UniProt P06401). The assay is described as follows: qHTS assay to identify small molecule agonists of the progesterone receptor (PR) signaling pathway (AID 1346784; calls by dose curve; also: nearly all actives have a fitted effect of over 30% in size). The essentials:
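Fluorescence from LiveBLAzer B/G FRET substrate cleavage (2 hr, RT) reported PR activation in PR-UAS-bla HEK 293T cells treated 16 hr at 37C/5% CO2 with compounds; medium contained 2% charcoal-stripped FBS.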

Assay [8] is described as follows: qHTS assay to identify small molecule antagonists of the progesterone receptor (PR) signaling pathway - cell viability counter screen (AID 1346798). Also: series mostly up to about 92 µM; nearly all actives have a fitted effect of over 50% in size. The procedure, abridged:
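CellTiter-Glo luminescence; PR-UAS-bla HEK293T, 3,000 cells/well; compound + R5020, 16 hr, 37C/5% CO2; 30 min RT before read.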

Assay [9] is described as follows: qHTS assay to identify small molecule agonists of the progesterone receptor (PR) signaling pathway - cell viability counter screen (AID 1346799; calls by dose curve; also: nearly all actives have a fitted effect of over 45% in size). The procedure, abridged: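 In parallel with the beta-lactamase readout, cytotoxicity toward PR-UAS-bla HEK293T cells was measured by CellTiter-Glo luminescence following 16 hr compound incubation in 2% charcoal-stripped FBS medium.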

Assay [10] is described as follows: qHTS assay to identify small molecule antagonists of the TGF-beta/Smad signaling pathway - cell viability counter screen (AID 1346824). Also: nearly all actives have a fitted effect of over 50% in size. The procedure, abridged:
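Cytotoxicity counter-screen run in the same wells as the beta-lactamase Smad reporter read: CellTiter-Glo luminescence after 30 min at room temperature. HEK 293T SBE-bla cells had 5 hr compound exposure at 37 C with TGF-beta1 (0.25 ng/mL stock).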

A short description of assay [11]: qHTS assay to identify small molecule agonists of the TGF-beta/Smad signaling pathway - cell viability counter screen (AID 1346829). Also: top concentration of the series differs between compounds; nearly all actives have a fitted effect of over 45% in size. The procedure, abridged: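 CellTiter-Glo luminescence readout; SBE-bla HEK 293T cells, overnight plating, compound 5 hr at 37 C/5% CO2, then bla substrate 2 hr RT, then CellTiter-Glo 30 min RT.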
A short description of assay [12]: qHTS assay to identify small molecule agonists of the TGF-beta/Smad signaling pathway (AID 1346859; active = well fitted activation curve with a large enough effect in the signal ratio in the repeat runs, not every such curve was filed as active; the % refers to the signal ratio; also: series mostly up to about 77 µM). The procedure, abridged: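 After overnight seeding, SBE-bla HEK 293T cells are dosed with compounds in DMSO and kept 5 hr at 37 C, 5% CO2. LiveBLAzer-type FRET substrate is then applied for 2 hr at room temperature.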
The target of assay [13] is Thyrotropin-releasing hormone receptor (Homo sapiens) (UniProt P34981). Briefly: qHTS assay to identify small molecule agonists of the thyrotropin-releasing hormone receptor (TRHR) signaling pathway (AID 1346891; calls by dose curve; also: potency is read from the fitted curve at half-maximal effect; as to activation: series mostly up to about 58 µM). The essentials: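 Compounds were tested as agonists at 15 concentrations, in triplicate, on TRHR-Hek293 cells; calcium-sensitive dye fluorescence was recorded for 3 min following addition.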
Thyrotropin-releasing hormone receptor (Homo sapiens), sequence (P34981 whole entry, looked up): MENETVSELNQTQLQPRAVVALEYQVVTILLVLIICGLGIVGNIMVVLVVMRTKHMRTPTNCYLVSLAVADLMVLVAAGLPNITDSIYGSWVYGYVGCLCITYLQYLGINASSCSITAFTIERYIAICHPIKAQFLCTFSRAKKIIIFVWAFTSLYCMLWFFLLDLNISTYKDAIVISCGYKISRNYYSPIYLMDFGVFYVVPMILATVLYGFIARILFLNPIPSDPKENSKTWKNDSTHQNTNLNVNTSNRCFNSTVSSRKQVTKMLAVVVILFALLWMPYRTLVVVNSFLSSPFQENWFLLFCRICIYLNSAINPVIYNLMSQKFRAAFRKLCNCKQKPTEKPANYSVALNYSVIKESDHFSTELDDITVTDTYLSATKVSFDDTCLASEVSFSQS

Assay [14] is described as follows: Human pregnane X receptor (PXR) small molecule agonists, qHTS cell viability counter screen (AID 1346977). Also: nearly all actives have a fitted effect of over 50% in size. The procedure, abridged:
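Viability counter screen: CellTiter-Fluor signal in PXR-Luc HepG2 cells, 24hr compound exposure, 37C, 5% CO2.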

The nature of assay [15]: qHTS assay to identify small molecule agonists of the androgen receptor (AR) signaling pathway in the presence of an antagonist - cell viability counter screen (AID 1259379).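 Also: MDA-kb2 human breast cancer cells carrying an MMTV luciferase reporter; series mostly up to about 92 µM; nearly all actives have a fitted effect of over 25% in size.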 The essentials: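 In MDA-kb2 cells (human breast carcinoma, MMTV-luciferase), compounds at 15 concentrations plus 3.0uM nilutamide; 16 hr, 37C, 0% CO2; CellTiter-Fluor fluorescence read for viability.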

Assay [16] in a line: qHTS assay to identify small molecule agonists of the estrogen receptor beta (ER-beta) signaling pathway - cell viability counter screen (AID 1259380). Also: nearly all actives have a fitted effect of over 30% in size. The essentials: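 Viability of ER-beta-UAS-bla HEK293T cells was determined by CellTiter-Glo luminescence following 16 hr treatment with test compounds at 37C.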
The nature of assay [17]: qHTS assay to identify small molecule agonists of the estrogen receptor alpha (ER-alpha) signaling pathway in the presence of an antagonist - cell viability counter screen (AID 1259386).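 Also: series mostly up to about 92 µM; cells exposed to compounds for 22 h at 37 °C before the viability read; nearly all actives have a fitted effect of over 30% in size.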 The procedure, abridged:
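Fluorescent CellTiter-Fluor viability signal from VM7Luc4E2 cells, with the reagent added during the final hour of a 22hr compound exposure at 37C in the presence of 10.0nM ICI-182,780.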

The target in assay [18] is Progesterone receptor (Homo sapiens) (UniProt P06401). Briefly: qHTS assay to identify small molecule antagonists of the progesterone receptor (PR) signaling pathway (AID 1346795; active = well fitted inhibition curve with a large enough effect in the signal ratio in the repeat runs, not every such curve was filed as active; the % refers to the signal ratio). The procedure, abridged:
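Fluorescence intensity measured 2 hr after adding beta-lactamase FRET substrate to PR-UAS-bla HEK293T cells that had been co-treated 16 hr with compound and 1 nM R5020 (final concentration) in 2% charcoal-stripped FBS.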

Assay [19] deals with Thyrotropin-releasing hormone receptor (Homo sapiens) (UniProt P34981). The assay is described as follows: qHTS assay to identify small molecule antagonists of the thyrotropin-releasing hormone receptor (TRHR) signaling pathway (AID 1346877; active = well fitted inhibition curve with a large enough effect in the repeat runs, not every such curve was filed as active; also: series mostly up to about 51 µM). The procedure, abridged: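 In this cell-based calcium flux format, HEK293 cells expressing TRHR received test compound for 5 min before the agonist TRH (1 nM final). Dye loading lasted 2 h at 37 °C.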

Unmarked numbers belong to inactive results. Records with an inconclusive call do not appear. Activity calls are given as the source filed them. Unless noted, calls follow the shape of the dose curve; as a rule, active = well fitted curve in the direction sought with a large enough effect in the repeat runs; inconclusive = weak or mixed curves; inactive = no such curve, though single readings can be large; an effect the other way counts as inactive or inconclusive.

Progesterone receptor (Homo sapiens), sequence (P06401 whole entry, looked up): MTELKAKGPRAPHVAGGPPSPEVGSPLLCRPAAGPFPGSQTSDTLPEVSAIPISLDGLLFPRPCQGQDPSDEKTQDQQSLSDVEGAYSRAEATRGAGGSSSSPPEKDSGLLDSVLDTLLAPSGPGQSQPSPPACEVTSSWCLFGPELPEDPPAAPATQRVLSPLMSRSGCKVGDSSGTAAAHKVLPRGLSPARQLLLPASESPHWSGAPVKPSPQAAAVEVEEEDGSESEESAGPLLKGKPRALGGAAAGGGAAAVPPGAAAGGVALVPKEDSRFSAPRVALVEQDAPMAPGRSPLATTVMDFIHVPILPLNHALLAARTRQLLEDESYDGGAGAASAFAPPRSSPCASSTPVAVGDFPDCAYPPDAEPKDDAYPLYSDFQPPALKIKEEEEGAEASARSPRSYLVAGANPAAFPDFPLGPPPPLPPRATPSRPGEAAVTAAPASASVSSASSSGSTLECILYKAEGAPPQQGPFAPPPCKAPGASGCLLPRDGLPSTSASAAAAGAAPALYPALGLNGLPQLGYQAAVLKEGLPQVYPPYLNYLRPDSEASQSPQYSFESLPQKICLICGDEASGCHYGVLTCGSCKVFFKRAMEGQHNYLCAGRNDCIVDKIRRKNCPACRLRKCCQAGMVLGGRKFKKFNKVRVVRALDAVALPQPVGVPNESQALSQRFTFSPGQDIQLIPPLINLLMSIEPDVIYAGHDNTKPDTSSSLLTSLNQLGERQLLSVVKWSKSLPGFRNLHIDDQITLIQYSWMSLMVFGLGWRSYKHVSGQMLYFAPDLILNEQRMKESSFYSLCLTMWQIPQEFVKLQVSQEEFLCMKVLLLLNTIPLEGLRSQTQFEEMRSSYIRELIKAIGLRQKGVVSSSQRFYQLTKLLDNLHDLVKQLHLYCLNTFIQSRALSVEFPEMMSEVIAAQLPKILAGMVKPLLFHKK
Androgen receptor (Homo sapiens), sequence (P10275 whole entry, looked up): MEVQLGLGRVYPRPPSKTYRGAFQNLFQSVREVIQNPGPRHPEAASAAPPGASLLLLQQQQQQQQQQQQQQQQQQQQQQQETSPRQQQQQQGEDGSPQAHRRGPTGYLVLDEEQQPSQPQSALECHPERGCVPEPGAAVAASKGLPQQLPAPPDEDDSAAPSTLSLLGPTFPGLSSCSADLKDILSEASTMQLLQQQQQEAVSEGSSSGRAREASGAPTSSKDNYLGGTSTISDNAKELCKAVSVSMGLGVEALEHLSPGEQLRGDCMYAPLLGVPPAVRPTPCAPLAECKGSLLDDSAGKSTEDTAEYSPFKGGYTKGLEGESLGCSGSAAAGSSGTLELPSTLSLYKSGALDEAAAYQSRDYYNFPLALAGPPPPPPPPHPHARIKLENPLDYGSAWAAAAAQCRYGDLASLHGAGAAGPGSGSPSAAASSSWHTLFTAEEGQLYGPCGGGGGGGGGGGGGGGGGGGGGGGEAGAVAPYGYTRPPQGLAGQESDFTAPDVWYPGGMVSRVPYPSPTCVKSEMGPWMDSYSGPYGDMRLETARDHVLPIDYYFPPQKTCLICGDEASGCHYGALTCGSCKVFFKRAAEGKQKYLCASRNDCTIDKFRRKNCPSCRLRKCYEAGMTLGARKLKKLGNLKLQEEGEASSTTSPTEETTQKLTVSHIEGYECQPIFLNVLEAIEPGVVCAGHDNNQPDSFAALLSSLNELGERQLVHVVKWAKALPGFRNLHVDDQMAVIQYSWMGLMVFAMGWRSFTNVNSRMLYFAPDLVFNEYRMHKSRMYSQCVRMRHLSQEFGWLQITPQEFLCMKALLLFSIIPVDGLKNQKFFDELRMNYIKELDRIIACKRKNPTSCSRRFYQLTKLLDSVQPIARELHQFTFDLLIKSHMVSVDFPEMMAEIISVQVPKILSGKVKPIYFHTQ
Thyrotropin receptor (Homo sapiens), sequence (P16473 whole entry, looked up): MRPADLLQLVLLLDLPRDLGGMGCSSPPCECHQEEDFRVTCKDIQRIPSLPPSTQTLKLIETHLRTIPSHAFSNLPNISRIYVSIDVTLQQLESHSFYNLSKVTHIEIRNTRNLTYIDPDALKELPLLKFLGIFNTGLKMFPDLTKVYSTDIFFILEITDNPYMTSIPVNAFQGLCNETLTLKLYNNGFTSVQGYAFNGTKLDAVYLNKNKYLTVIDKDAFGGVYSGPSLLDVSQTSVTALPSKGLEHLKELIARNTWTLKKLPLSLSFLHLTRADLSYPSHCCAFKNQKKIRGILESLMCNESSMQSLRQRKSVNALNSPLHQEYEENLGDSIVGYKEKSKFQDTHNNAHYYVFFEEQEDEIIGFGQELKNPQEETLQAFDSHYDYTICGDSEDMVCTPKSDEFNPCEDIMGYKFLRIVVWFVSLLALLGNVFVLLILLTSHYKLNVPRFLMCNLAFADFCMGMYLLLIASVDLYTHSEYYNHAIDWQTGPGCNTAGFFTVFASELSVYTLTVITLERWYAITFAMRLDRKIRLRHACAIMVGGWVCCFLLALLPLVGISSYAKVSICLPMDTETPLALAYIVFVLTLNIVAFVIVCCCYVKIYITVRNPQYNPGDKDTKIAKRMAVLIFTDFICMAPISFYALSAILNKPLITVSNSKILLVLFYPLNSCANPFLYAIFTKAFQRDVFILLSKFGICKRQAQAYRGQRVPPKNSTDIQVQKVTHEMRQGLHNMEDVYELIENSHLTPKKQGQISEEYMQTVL

For the compound `COCCOC[C@H](CC1(C(=O)NC2CCC(C(=O)O)CC2)CCCC1)C(=O)Oc1ccc2c(c1)CCC2` (stereo partly specified), the Potency entry in [1], in [2], in [7], in [8], in assay [9] and in assay [14] was “inactive” in each case. In addition, the call in [3], in assay [4], in assay [5], in [6], in assay [10] and in [11] was inactive. For the same compound, the result in assay [12] was inactive. Moreover, the Potency in [13] was 11 µM (active).
As for `Nc1c2c(nc3c1CCC3)CCCC2`, the Potency result in assay [15], in assay [16], in [2], in assay [17], in [7] and in [18] was “inactive” throughout. The Potency result in assay [8], in assay [9], in assay [13] and in [14] was “inactive” in each case. Also, the result in [3], in assay [4], in assay [5], in assay [6], in assay [10] and in [11] was inactive. For the same compound, the outcome in assay [12] and in assay [19] was inactive.
For `CCCCS(=O)(=O)N[C@@H](Cc1ccc(OCCCCC2CCNCC2)cc1)C(=O)O`, the Potency entry in assay [15], in assay [16], in assay [2], in assay [17], in assay [7] and in assay [18] was “inactive” each time. The Potency result in assay [9], in assay [13] and in assay [14] was “inactive” each time. For the same compound, the compound was classed as inactive in [3], in assay [4], in [5], in assay [6], in [10] and in assay [12]. The compound was called inactive in [19].
Consider `NC(=O)NC1N=C([O][Al])NC1=O` (stereo unspecified), for which the Potency entry in assay [15], in assay [16], in assay [2], in assay [17], in assay [7] and in assay [18] was “inactive” in each case. Moreover, the Potency result in assay [9], in assay [13] and in [14] was “inactive” throughout. Besides, the compound was called inactive in assay [3], in [5], in [6], in [10], in assay [12] and in assay [19].
For `OCCCCCO`, the Potency entry in [1], in assay [15], in [17], in [7], in [9] and in assay [13] was “inactive” throughout. For the same compound, the Potency result in [14] was “inactive”. In addition, the compound was called inactive in assay [3], in assay [5], in assay [6], in [10], in assay [11] and in [12]. The outcome in assay [19] was inactive.
On to `CCCCCCC1CCC(=O)O1` (stereo unspecified), for which the Potency entry in [1], in [15], in [17], in assay [7], in assay [8] and in [9] was “inactive” each time. Also, the Potency result in assay [13] and in assay [14] was “inactive” throughout. In addition, the compound was classed as inactive in assay [3], in assay [5], in assay [6], in [10], in assay [11] and in assay [12]. Further, the outcome in assay [19] was inactive.
As to `CO[C@@]1(NC(=O)CSC[C@@H](N)C(=O)O)C(=O)N2C(C(=O)O)=C(CSc3nnnn3C)CS[C@@H]21`, the Potency entry in assay [15], in assay [16], in assay [2], in assay [17], in [7] and in assay [9] was “inactive” in each case. For the same compound, the Potency result in assay [13] and in assay [14] was “inactive” each time. Moreover, the outcome in assay [3], in [4], in [5], in assay [6], in assay [10] and in [11] was inactive. Also, the compound was classed as inactive in [12] and in [19].
As to `CCCc1ncc(C[n+]2ccccc2C)c(N)n1`, the Potency entry in assay [1], in [15], in assay [17], in assay [7], in assay [18] and in assay [9] was “inactive” in each case. Moreover, the Potency entry in [13] and in [14] was “inactive” throughout. Further, the outcome in assay [3], in assay [10], in assay [11], in assay [12] and in assay [19] was inactive.

Source of the values: PubChem BioAssay (Tox21).
